# This is a sample that favours compounds with a hit; in the whole collection about 12% have one here.
# Sfp PPTase inh: blocks B. subtilis Sfp PPTase activity | Potency, µM, for inactives: largest response in the series, negative = inhibition, most hits filed as inhibitors | Biochemical Sfp PPTase activity, qHTS | hit rate 3.5% among 310,000 | AID 1490;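 further: the enzyme is Sfp with the accession as filed and its product quenches rhodamine fluorescence; 0% = enzyme reaction without inhibitor and -100% = no enzyme wells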
#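 Buffer: 50 mM Hepes-Na pH 7.6, 10 mM MgCl2, 0.01% Nonidet P-40, 0.01% BSA. Enzyme 15 nM, pre-exposed to compound 15 min; substrates then added and fluorescence change tracked over 30 min.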
# VP16 counter: counter-screen for ROR gamma inhibitors: Gal4-VP16 reporter; hit rate 3.5% among 310,000; AID 2546; Potency, µM (top dose mostly 53.6 µM), without a hit: at the top dose activity, negative = inhibition, usual class: inhibitors; Drosophila S2 Gal4-VP16 UAS-luciferase, luminescence, 20 h;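 further: Gal4-VP16 expression switched on by copper sulfate through the metallothionein promoter; nearly all actives have a fitted effect of over 50% in size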
# RORg inh: inhibitors of mouse ROR gamma transcriptional activity; P51450; Drosophila S2 Gal4-RORgamma UAS-luciferase reporter, 20 h; Potency, µM (highest dose often 53.6 µM), without a hit: at the top dose activity change, negative = inhibition, actives largely listed as inhibitors; hit rate 5.4% among 310,000; AID 2551; further: nearly all actives have a fitted effect of over 60% in size
#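 Schneider cells (Drosophila), stable Gal4 DBD–ROR gamma + UAS-luc; 1 hr cmpd preincubation; Cu2+ induction 700 uM final; 20 hr ambient; luminescence.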
# ALDH1A1 inh: ALDH1A1 (human) enzyme inhibition; Purified ALDH1A1, NADH fluorescence, propionaldehyde substrate; Potency, µM (titrated, usually from 75.3 µM), for the others: at the top dose activity, negative = inhibition, actives largely listed as inhibitors; hit rate 7.3% among 220,000; AID 1030; active means well fitted inhibition curve with a large enough effect, not every such curve was filed as active; inconclusive means small, poorly fitted or top-dose-only effect, or another doubt; inactive means no such curve, though single readings can be large or run the other way;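 further: plate controls were no enzyme wells and a reference inhibitor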
# Target sequence (P00352 whole entry, looked up): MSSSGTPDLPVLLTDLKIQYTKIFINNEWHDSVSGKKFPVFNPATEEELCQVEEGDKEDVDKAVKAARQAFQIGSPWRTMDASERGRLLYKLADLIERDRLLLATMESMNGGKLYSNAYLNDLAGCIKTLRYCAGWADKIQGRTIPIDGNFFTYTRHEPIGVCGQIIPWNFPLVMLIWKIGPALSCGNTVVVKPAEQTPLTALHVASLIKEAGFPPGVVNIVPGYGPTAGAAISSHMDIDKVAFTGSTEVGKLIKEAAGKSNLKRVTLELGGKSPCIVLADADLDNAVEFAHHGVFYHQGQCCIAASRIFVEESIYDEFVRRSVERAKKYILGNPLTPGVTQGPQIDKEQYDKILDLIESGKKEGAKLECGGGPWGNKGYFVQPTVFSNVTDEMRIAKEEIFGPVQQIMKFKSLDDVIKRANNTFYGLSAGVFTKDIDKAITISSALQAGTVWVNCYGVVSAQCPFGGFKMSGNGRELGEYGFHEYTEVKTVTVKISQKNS
# PLK1 PBD inh: inhibitors of human PLK1 polo-box domain binding; hit rate 2.8% among 360,000; P53350; Potency, µM, for inactives: max response, negative = inhibition, hits mostly inhibitors; Plk1 PBD binding of FITC phosphopeptide, fluorescence polarization; further: series mostly up to about 57 µM; nearly all actives have a fitted effect of over 65% in size
# Active calls of the source: *; ? = inconclusive; . = not tested or not shown; [ ] = dose if it differs, or a comment. Unless noted, the call rests on the fitted dose curve; in most records, active means well fitted curve in the direction sought with a large enough effect; inconclusive means small, poorly fitted or top-dose-only effect, or another doubt; inactive means no such curve, though single readings can be large; an effect the other way counts as inactive or inconclusive. Unless noted, on the % scale 0 is the no-effect control and ±100 the full control effect; potency means the concentration at half of the fitted maximal effect.
SMILES,Sfp PPTase inh,VP16 counter,RORg inh,ALDH1A1 inh,PLK1 PBD inh
CC(C)OC(=O)CSc1nnc2c3ccccc3n(C)c2n1,5.6%,-16.4%,-11.6%,?,-9.5%
CN1CCN(c2ncnc3c2ncn3[C@H]2CN(C)C[C@@H](CO)O2)CC1,.,.,.,.,3.9%
Oc1c(N=Nc2nn[nH]n2)ccc2ccccc12,.,.,.,.,16.8µM*
Clc1ccccc1-c1csc(Nc2cccnc2)n1,31.6µM*,-8.7%,-34.4%,-2.3%,-19.2%
O=C1NN(c2ccccc2)C(=O)/C1=C/c1ccc(Sc2cccc3ccccc23)o1,?,?,?,-5.4%,11.9µM*
O=c1cc(CSc2nnnn2-c2ccccc2)nc2nc[nH]n12,-2.9%,5.5%,?,?,-9.7%
O=C(CC1SC(=NCCc2ccccc2)N(/N=C/c2cccs2)C1=O)Nc1ccc(Cl)cc1 (stereo not given),36.4%,0.794µM*,0.501µM*,-5.4%,-10.3%
COC(=O)Cc1ccc(NC(=S)NCc2ccc(F)cc2)cc1,7.4%,?,?,-42.0%,-12.9%
CCN(c1ccc(OC)cc1)S(=O)(=O)N1CCCC(C(=O)NCc2ccc(OC(C)C)cc2)C1 (stereo not given),.,.,.,.,7.0%
Cc1cccc(C(=O)c2cnc3ccccc3c2-c2ccccc2)c1,?,10µM*,?,12.6µM*,-1.4%
CCN(CC)c1ccc(/C=N\N2CCN(Cc3ccc(C)cc3)CC2)cc1,-1.3%,-2.7%,-4.4%,0.794µM*,-4.7%
COCC(=O)Nc1ccc(N2CCCC2)c(S(=O)(=O)Nc2ccccc2OC)c1,.,.,.,.,-12.0%
CCOC(=O)c1c(NC(=S)Nc2ccccc2)sc2c1CCCCC2,?,3.98µM*,2.51µM*,?,-5.1%
C[C@H](NC(=O)C1CC(=O)N(c2ccc3c(c2)OCO3)C1)C(=O)NC1CCCCC1 (stereo not given in full),2.8%,6.6%,-9.4%,.,10.6µM*
Cc1cnc(CNc2ncnc3ccc(-c4cccc(NS(C)(=O)=O)c4)cc23)cn1,-0.7%,-17.4%,12.5%,-3.1%,.
Cc1nc(Nc2cc(F)ccc2C)c2nnn(Cc3ccccc3)c2n1,-50.7%,15.9%,?,.,23.8µM*
Cc1ccn2c(Nc3ccccc3C)c(-c3ccccn3)nc2c1,-8.2%,?,14.1µM*,-3.6%,-13.3%
COc1ccc(CNC(=S)Nc2ccc(OC)cc2)cc1,11.7%,?,10µM*,?,-5.0%
O[C@@H]1CN(Cc2cccs2)[C@@H](c2ccccc2)C[C@H]1n1cc(C2CC2)nn1,.,.,.,.,-8.2%
O=C(c1cc2ncc(Br)cn2n1)N1CCN(C(=O)c2ccco2)CC1,4.0%,2.9%,28.6%,25.1µM*,-15.4%
O=C(O)c1nc2ccccc2nc1C(=O)O,-7.7%,10.8%,24.4%,?,-12.1%
O=C(c1ccccc1)c1ccc(O)cc1O,2.7%,4.5%,21.4%,3.3%,11.9µM*
O=C(O)c1ncn(Cc2ccccc2)c1C(=O)O,50.1µM*,0.4%,-0.6%,0.7%,-5.1%
CC1(C(=O)O)CCN1C(=O)c1cccnc1Oc1ccccc1 (stereo not given),.,.,.,.,-5.2%
COc1ccc2[nH]c3c(c2c1)CCN1C(=O)C(CC(=O)NC/C=C(\C)CCC=C(C)C)C[C@H](C(=O)N(C(C)C)C(C)C)[C@@]31C (stereo not given in full),.,.,.,.,-3.8%
SMILES,Sfp PPTase inh,VP16 counter,RORg inh,ALDH1A1 inh,PLK1 PBD inh
C=CCn1c(SCC(=O)NCC2CCCO2)nc2scc(-c3ccc(OC)cc3)c2c1=O (stereo not given),-16.6%,-11.4%,0.6%,.,-9.6%
COC(=O)c1ccc(-c2noc(CN(Cc3nccn3C)C(C)C)n2)cc1,10.1%,-6.4%,10µM*,-0.8%,16.8µM*
Cc1ccccc1C(=O)Nc1ccc(Br)cn1,12.3%,0.3%,?,-8.1%,-5.0%
Cc1cccc2c(-c3ccccc3)cc(=O)[nH]c12,17.5%,-7.2%,10.2%,5.2%,-1.4%
Cc1cc(C)cc(C(=O)Nc2nnc(SCC(=O)N3CCCc4ccccc43)s2)c1,12.9%,-10.8%,-0.6%,?,-2.8%
CCCCNC(=O)CSc1nc2ccc(N3CCOCC3)cc2c(=O)n1Cc1ccc(OC)cc1,1.8%,-1.9%,?,?,-10.8%
O=C(CN1C(=O)c2ccccc2S1(=O)=O)Nc1ccccc1,12.8%,-8.8%,-17.8%,-6.3%,-2.3%

# Screening results as filed in PubChem.
